# Values joined by “and” are separate entries in the source; they are usually repeats but may differ in a detail not shown here. Equal values may be shown once. Compounds without any hit were thinned out: in the full panel of roughly 83,000, 20% have a hit.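 Cell lines were cultured in 96-well plates, exposed to a single compound concentration, and assessed for percent growth 48 hours later.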 A number with no mark means an inactive call. Active and inactive are the calls of the source. Rule for the calls: active = growth percent below 10; inactive = the rest.
# System: HL-60(TB) leukemia
# Assay: NCI-60 one-dose screen, 48 h (100 = growth as untreated, 0 = no growth, -100 = all killed)
# Settings: 10 µM unless noted
row,SMILES,growth
1,CCN(CC)CCCC(CNc1ccnc2cc(Cl)ccc12)c1ccc(Cl)cc1 (centres undefined),-40.4% (active) and -71% (active)
2,CCCCCCCCOC(=O)c1ccc(O)c(OC)c1,30.9%
3,O=C(/C=C\c1ccc(Cl)c(Cl)c1)c1ccccc1,59.3% and 99.9%
4,O=c1c2cc(-c3ccccc3)sc2nc2sc(-c3ccccc3)nn12,96.4%
5,Cc1nc2ncccc2nc1Nc1ccc(S(=O)(=O)Nc2ccccn2)cc1,100%
6,Cc1c(C(=O)O[C@H]2[C@@H]3[C@H](C)CC[C@H]3[C@]3(C)O[C@@]2(C2CCCCC2)C[C@H]3OC(=O)CO)ccc2ccccc12,-31.5% (active)
7,Nc1ccc(-c2nn3c(CCC(=O)c4nc5ncccc5[nH]4)nnc3s2)c(O)c1,107%
8,COc1ccc(/C(C)=N/NC(=O)c2ccc(S(C)(=O)=O)cc2)cc1OC,50.9%
9,CSC1=NC(=Nc2c(C)cccc2C)C2(CCC(C(C)(C)C)CC2)N1c1ccc(Cl)cc1 (centres undefined),53.4%
10,CC1(C)C2CC1C1(/C=N/NC(N)=S)C(C2)C(C#N)(C#N)C1(C#N)C#N (centres undefined),13.5%
11,Nc1nc(=S)c2ncn(C3OC(COP(=O)(O)O)C(O)C3O)c2[nH]1 (centres undefined),16.3%
12,Cc1ccc(Nc2nnc(-c3cc(-c4ccncc4)n(-c4ccccc4)n3)s2)cc1,66.3%
13,COc1c(CNC(=O)CCl)cc2[nH]c(C)cc2c1CNC(=O)CCl,39.4%
14,Nc1c(C(=O)Nc2cccc(Br)c2)sc2nc3c(cc12)C(O)CCC3 (centres undefined),-2.37% (active)
